# Source: PubChem
# RecA intein inh – Mtb RecA intein splicing inhibition. P9WHJ3. cell-free RecA intein splicing, fluorescence. inhibition, % (test concentration not listed). 0.75% of 290,000 active. AID 2221; in the data active = inhibition above about 30%; inconclusive = no clear call, values can overlap the other calls;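 note: 0% = vehicle wells and 100% = reference inhibitor control wells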
# Target sequence (P9WHJ3 whole entry, looked up): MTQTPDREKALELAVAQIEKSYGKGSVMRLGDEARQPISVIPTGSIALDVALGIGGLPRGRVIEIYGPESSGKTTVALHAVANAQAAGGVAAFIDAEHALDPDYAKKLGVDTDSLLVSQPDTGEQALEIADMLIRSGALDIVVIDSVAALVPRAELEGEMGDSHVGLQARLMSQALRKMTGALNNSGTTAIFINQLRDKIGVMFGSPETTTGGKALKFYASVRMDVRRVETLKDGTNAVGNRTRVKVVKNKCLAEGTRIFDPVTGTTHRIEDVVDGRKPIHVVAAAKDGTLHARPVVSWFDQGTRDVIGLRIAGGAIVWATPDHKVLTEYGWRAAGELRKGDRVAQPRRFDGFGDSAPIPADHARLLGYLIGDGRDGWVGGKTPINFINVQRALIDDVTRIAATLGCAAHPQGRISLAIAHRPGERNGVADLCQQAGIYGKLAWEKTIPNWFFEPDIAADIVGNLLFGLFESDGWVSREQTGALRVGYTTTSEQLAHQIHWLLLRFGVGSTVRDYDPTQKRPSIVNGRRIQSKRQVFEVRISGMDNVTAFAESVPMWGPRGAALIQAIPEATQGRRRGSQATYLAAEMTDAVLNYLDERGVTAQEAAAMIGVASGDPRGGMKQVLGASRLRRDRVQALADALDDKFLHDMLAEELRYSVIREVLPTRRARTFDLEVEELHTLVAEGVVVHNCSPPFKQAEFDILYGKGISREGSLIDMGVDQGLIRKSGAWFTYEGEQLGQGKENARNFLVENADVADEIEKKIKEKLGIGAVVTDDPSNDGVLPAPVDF
# SSB-PriA inh – K. pneumoniae PriA-SSBct interaction inhibition; AlphaScreen SSBct-PriA binding, biotinylated peptide; 0.6% of 430,000 active; inhibition, % at 33 µM; in the data active = inhibition mostly above about 37%, no sharp cut-off; inactive = mostly below about 20%;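 note: plate controls were negative control peptide for no effect and reference peptide for full effect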
# PfHsp40 rescue – restores yeast growth despite PfHsp40 toxicity. S. cerevisiae expressing PfHsp40, growth rescue, ATP luminescence. growth rescue, % at 12.5 µM. 0.68% of 340,000 active; in the data active = growth rescue above about 28%, passing the limit was not always enough; inconclusive = no clear call, values can overlap the other calls;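 note: yeast W303a lacking pdr1 and pdr3 grown in galactose medium; growth measured after three days at 30 °C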
# PrPC TRFRET – reduces human prion protein on the cell surface | 0.43% of 370,000 active | cell surface PrPC, TR-FRET read-out | P04156 | inhibition, % at 13.8 µM; in the data active = inhibition above about 24%; note: 0% = median of the test wells and 100% = reference compound wells
# PrP UTR inh – suppresses PrP 5' UTR mRNA reporter expression; cell-based PrP 5' UTR mRNA reporter, plate reader; inhibition, % (concentration not given with the values); 0.35% of 340,000 active; in the data active = inhibition above about 52%; note: 0 = median of the neutral control wells
# BJeLR lethal – BJeLR cell viability loss; 0.17% of 300,000 active; BJeLR (HRASV12) viability, CellTiter-Glo ATP luminescence, 48 h; inhibition, % (test concentration not listed); in the data active = inhibition above about 50%; inconclusive = no clear call, values can overlap the other calls
# Active calls of the source: *; ? = inconclusive; / = no result given; ! = a repeat was not active. Compounds with a hit are over-represented: about 1.9% of the library has one in this group of screens.
SMILES,RecA intein inh,SSB-PriA inh,PfHsp40 rescue,PrPC TRFRET,PrP UTR inh,BJeLR lethal
O=C1CCCN1CCC1CCN(C(=S)Nc2ccc(F)cc2)CC1,0,-4,99*,0,6,4
COc1cccc(CN2CCSCC2)c1OC,-4,11,2,6,-14,6
CSc1cccc(NC(=O)C(=O)NCC(c2ccc(C)cc2)N2CCOCC2)c1 (stereo unspecified),/,9,/,/,/,/
COc1ccc(-c2sc3ccccc3c2C#Cc2cncn2C)cc1,/,-1,414*,-13,-9,/
CCn1cc(C(=O)NCc2ccco2)c(=O)c2cc(S(=O)(=O)N3CCC(C)CC3)ccc21,-1,-11,0,1,-19,7
CC(C)(C)c1ccc(C(=O)NNC(=S)NC(=O)c2cccnc2)cc1,16,4,109*,2,9,13
NNC(=O)c1ccc2nc(-c3ccc(Br)cc3)cn2c1,-7,-2,71*,4,-49,-4
COc1ccc(N=Nc2ccc(O)c3ncccc23)cc1,10,-8,2,-7,13,26
C=CCN1CCc2c(cc(O)c(O)c2Cl)C(c2ccccc2)C1 (stereo unspecified),-3,3,46*,10,-2,-16
NC(=S)NN=Cc1c2ccccc2cc2ccccc12,/,4,/,/,/,/
OC(COc1ccc(Cl)cc1Cl)Cn1ccnc1 (stereo unspecified),2,2,-1,-3,/,-3
Oc1c(Cl)c(Cl)c(Cl)c(Cl)c1Cl,-2,-10,298*,14,-24,-10
Oc1ccc(CSC2CCCCC2)c2cccnc12,/,69*,/,/,/,/
O=C(c1ccc(C(F)(F)F)nc1)N1CCN(c2cc(-n3cncn3)ncn2)CC1,/,-13,/,/,/,/
c1cnc2c(c1)c1nccnc1c1cccnc12,/,114*,/,/,/,/
CC[C@@H](O)C[C@H]1CCC[C@@]2(C[C@@H]3OC(=O)/C=C/[C@@](C)(O)[C@@H](O)[C@H](C)[C@@H](O)[C@H](OC4CCC(N(C)C)C(C)O4)[C@@H](O)[C@](C)(O)CCCCC/C=C/[C@@H]4CC(C)(C)O[C@@]4(O)C[C@H](O2)[C@H]3C)O1 (stereo partly specified),/,-6,56*,22,-24,/
COc1ccc(C=NNc2ccc(S(=O)(=O)Nc3ccccc3C(=O)O)cc2[N+](=O)[O-])c(OC)c1,/,46*,2,/,-9,/
O=C(/C=C/c1ccc(F)cc1)c1cc(Br)ccc1O,3,-51,13,0,-12,3
O=[N+]([O-])c1ccc2[nH]nc(-c3ccccc3)c2c1,1,-4,41*,-8,-8,1
O=C1NCCOc2ccc(NS(=O)(=O)c3ccc(F)c(Cl)c3)cc21,/,-8,/,/,/,/
CCc1cc(=O)oc2cc(OCC(=O)NCCCn3ccnc3)ccc12,-5,39*,1,-1,-3,4
Cc1c(C)c2cccnc2c2ncccc12,/,99*,76*,/,59*,/
CCn1cc(C(=O)NCc2ccco2)c(=O)c2cc(S(=O)(=O)N3CC(C)CC(C)C3)ccc21 (stereo unspecified),-2,-17,1,8,-20,88*
COc1ccc(CN2CCN(C(C)C(=O)N(C)Cc3cccc(F)c3)CC2)cc1OC (stereo unspecified),-1,52*,-1,-3,-9,0
CN(C)CC#CCNC(=O)c1cc(-c2ccccc2)nn1C,/,-9,/,/,/,/
SMILES,RecA intein inh,SSB-PriA inh,PfHsp40 rescue,PrPC TRFRET,PrP UTR inh,BJeLR lethal
CCN(c1ccccc1)S(=O)(=O)c1ccc(C(=O)N(CCCN(C)C)c2nc3cc4c(cc3s2)OCO4)cc1,4,32,2,-13,-7,-7
CCOc1ccc(-n2c(Cc3cc(=O)[nH]c(=O)[nH]3)nnc2SCC(=O)NC2CCCC2)cc1,/,-4,0,6,-10,/
Cc1noc(C)c1CSc1nc2scc(-c3ccccc3Cl)c2c(=O)n1-c1ccccc1,/,-8,/,/,/,/
Cc1[nH]n(-c2ccccc2)c(=O)c1N=Nc1nccs1,0,17,36*,-14,7,11
O=C1c2ccccc2NC(c2ccc(Cl)cc2Cl)N1Cc1ccccc1 (stereo unspecified),-1,-4,7,-2,-24,3
C/C(=N\NC(=S)NCc1ccccc1)c1cccc(Br)c1,0,/,136*,1,-21,5
COc1cc(C(c2c(C)[nH][nH]c2=O)c2c(C)[nH][nH]c2=O)ccc1OC(=O)c1cccc([N+](=O)[O-])c1,/,-4,0,-5,-1,/
O=C(O)c1ccc(N/N=C/c2cccc(C(F)(F)F)c2)cc1,-6,/,64*,16,-72,4
Cc1ccc(-n2nnc3c(SCC(=O)NC[C@H]4CCCO4)ncnc32)cc1,/,-9,/,/,/,/
CC[C@H](C)n1c(SCC(=O)Nc2ccc(C)cc2Cl)nc2ccsc2c1=O,/,-4,/,/,/,/
O=C(CSc1ccc(-c2ccccn2)nn1)Nc1cccc(F)c1,-10,55*,?,7,-18,5
CSc1ccccc1C(=O)Nc1nc2ccccc2[nH]1,3,6,0,11,-91,-16
O=C(Nc1ccc(-c2ccc3nnc(-c4ccccn4)n3n2)cc1)c1cccc(F)c1,/,40*,/,/,/,/
CNC(=O)c1ccsc1NC(=O)c1cc([N+](=O)[O-])cc([N+](=O)[O-])c1,/,-8,/,/,/,/
COc1cc(/C=C/c2nc(-c3ccccc3O)n[nH]2)cc(OC)c1OC,4,10,42*,-10,-61,1
Cc1ccc(O)c(Nc2c3ccccc3nc3ccccc23)c1,-30,61*,0,3,-5,2
Cc1ccc(-c2nn(-c3ccccc3)cc2C=C2C(=O)CC(C)(C)CC2=O)cc1,-1,-11,0,2,-67,13
O=C1CCc2cc(S(=O)(=O)NCC3CCN(S(=O)(=O)C4CC4)CC3)cc3c2N1CC3,/,39*,/,/,/,/
Cc1cc(C)n(-c2nnc(C)c(=O)[nH]2)n1,-6,74*,0,-1,-19,-8
O=Cc1cccn1-c1ccc([N+](=O)[O-])cc1,/,4,/,/,/,/
Cc1cc(C(c2ccc(C)o2)c2ccc(C)o2)c(O)c([N+](=O)[O-])c1,15,10,0,-12,-13,-3
COc1ccc(C(CNC(=O)Cc2cc(OC)c(OC)c(OC)c2)N2CCCC2)cc1 (stereo unspecified),/,4,1,-5,-25,10
Cc1ccc2c(c1)c1c(n2CC(O)CNC2CCCC2)CCCC1 (stereo unspecified),-7,33,0,11,-34,0
Cc1c(Cl)ccc2sc(N(CCCn3ccnc3)C(=O)COc3ccccc3)nc12,/,43*,/,/,/,/
CC(C)c1ccc(NC(=S)NCc2cccs2)cc1,/,-16,3,0,-23,-7
COc1cc(C2C(C#N)=C(C)NC3=C2C(=O)c2ccccc23)cc(OC)c1OC (stereo unspecified),/,-2,-1,8,34,/
O=C(O)c1ccc(N/N=C/c2ccc(F)c(F)c2)cc1,-1,/,147*,17,-53,3
Cc1nc(C)c(CNC(=O)Cc2ccc(Br)cc2)s1,/,5,/,/,/,/
Cc1ccc(C)c(NC(=O)C(=O)NCC(c2cccn2C)N2CCc3ccccc3C2)c1 (stereo unspecified),/,-9,/,/,/,/
Nc1nc2c(s1)CCc1ccccc1-2,18,56*!,2,1,-31,1
